These results are taken from PubChem BioAssay.

Molecules are shown by their SMILES. Active and inactive are the calls of the source.

Assay [1] concerns Human papillomavirus type 1a protein E7 (residues 44-93). Nature of the assay: HPV1a E7 fragment binders on microarrays, primary screen, biochemical, small-molecule microarray, residues 44-93, 635 nm fluorescence (AID 1108).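 Further: E7 fragment applied at 1 µg/mL in TBST for 1 h at 4 C; score combines spot fluorescence with its signal to noise ratio.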 The conditions noted are these: small-molecule microarray binding, fluorescence 635 nm; higher = more signal.
Assay [2] is described as follows: modulators of HCV replicon luciferase signal, primary screen, HCV replication inhibitor project, Huh7 cells, luciferase reporter (AID 1109).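 Further: huh7 hepatoma cells harbouring a luciferase neomycin HCV replicon reporter; luciferase luminescence as measure of HCV replicon replication; test concentration not given here.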 The following applies: 48 h, higher = more signal. (In antiviral work, replicon cells carry a viral genome segment that copies itself.)
For assay [3], the target named is Left-right determination factor 2 (Homo sapiens) (UniProt O00292). Nature of the assay: LEFTY2 binders on small-molecule microarrays, primary screen, biochemical, small-molecule microarray, 635 nm fluorescence scan (AID 1110). The following applies: LEFTY2 binding, higher = more signal.
The target of assay [4] is Calmodulin-1 (Homo sapiens) (UniProt P0DP23). In words: CALM1 binders on microarrays, EGTA buffer, profiling panel, biochemical, small-molecule microarray, Cy5-labelled CALM1 (AID 1111).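 Further: labelled calmodulin applied in Tris saline Tween buffer holding calcium plus EGTA and DTT.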 The following applies: Cy5-CALM1 binding fluorescence, higher = more signal.
The target is the same in assay [5]. Nature of the assay: calcium-bound CALM1 binders on microarrays, profiling panel, artefact control for SMM control-protein annotation, biochemical, small-molecule microarray, Cy5-labelled CALM1, plus calcium (AID 1112).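 Further: score merges spot fluorescence with signal to noise from triplicate slides.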 The conditions noted are these: Cy5-CALM1 binding fluorescence, higher = more signal.
A short description of assay [6]: small-molecule microarray binders of probe aWnt5a, primary screen, biochemical, biotinylated probe, 635/667 nm fluorescence (AID 1113).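 Further: score merges 667 nm fluorescence intensity with signal-to-noise per printed feature.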 The conditions noted are these: higher = more signal.
The nature of assay [7]: small-molecule microarray binders of probe aShh, primary screen, biochemical, biotinylated probe, 635/667 nm fluorescence (AID 1114).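 Further: probe is biotin-labelled aShh protein from a stem cell growth factor screen; measures binding of labelled protein to compounds printed on the slide; score merges feature fluorescence at 667 nm with signal-to-noise.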 The conditions noted are these: higher = more signal.
A short description of assay [8]: small-molecule microarray binders of probe aNog, primary screen, biochemical, biotinylated probe, 635/667 nm fluorescence (AID 1115).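 Further: probe is biotinylated aNog protein used at 0.15 µg/mL for 1 h at 4 C; z-score combines 667 nm fluorescence of each spot with its signal to noise.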 The following applies: higher = more signal.
Assay [9] addresses Torsin-1A-interacting protein 1 (Homo sapiens) (UniProt Q5JTV8). Nature of the assay: LAP1 binders from COS7 cell lysate, primary screen, small-molecule microarray, 635/667 nm fluorescence (AID 1116). The following applies: COS7-hLAP1 lysate binding, 635 nm fluorescence, higher = more signal.
Assay [10] addresses Alpha-bungarotoxin (Bungarus multicinctus) (UniProt P60615). Nature of the assay: alpha-bungarotoxin binders on microarray, profiling panel, artefact control for SMM control protein annotation, biochemical, small-molecule microarray, Alexa647 label, 635/667 nm fluorescence (AID 1117). The following applies: alpha-BTX-A647 binding fluorescence, higher = more signal.
The target in the next assay is Albumin (Bos taurus) (UniProt P02769). Nature of the assay: bovine serum albumin binders on microarray, profiling panel, artefact control for SMM control protein annotation, biochemical, small-molecule microarray, Alexa647 label, 635/667 nm fluorescence (AID 1118).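 Further: score merges 667 nm emission intensity and signal-to-noise per printed compound spot.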 The conditions noted are these: BSA-A647 binding, fluorescence 635 nm, higher = more signal.
Assay [11] is described as follows: small-molecule microarray binders of probe aXIP, primary screen, biochemical, NeuroSMM set, 635/667 nm fluorescence (AID 1119).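 Further: probe is the protein aXip251-270 applied at 1 µg/mL to compound-printed slides; binding of probe to printed compounds measured as 667 nm fluorescence plus signal to noise.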 The conditions noted are these: higher = more signal, called active from +8 up or from −8 down.
The nature of assay [12]: small-molecule binders of probe aNOTCH3, primary screen, biochemical, small-molecule microarray, 635/667 nm fluorescence (AID 1120).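 Further: probe is a biotin-tagged antibody raised against NOTCH3 rather than NOTCH3 protein; score merges spot fluorescence near 667 nm with spot signal to noise.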 The following applies: higher = more signal.
Assay [13] in a line: small-molecule binders of probe aNOTCH2, primary screen, biochemical, small-molecule microarray, 635/667 nm fluorescence (AID 1121).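 Further: score merges feature fluorescence read at 667 nm with its signal to noise.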 The conditions noted are these: higher = more signal.
Assay [14] addresses Carbonic anhydrase 2 (Homo sapiens) (UniProt P00918). Nature of the assay: CAII small-molecule binders, profiling panel, biochemical, small-molecule microarray, Alexa647-labelled CAII (AID 1122). The conditions noted are these: CAII-A647 binding fluorescence, higher = more signal.
Assay [15] can be described thus: COS7 lysate on small-molecule microarray, probe aHis, 635 nm (AID 1123).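 Further: z-score combines 667nm fluorescence intensity with signal-to-noise per printed compound spot.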 The following applies: COS7 cell lysate, fluorescence, higher = more signal.
Assay [16] in a line: compound binding in COS7 lysate, probe aLAP1, primary screen, cell lysate, small-molecule microarray (AID 1124).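 Further: lysate comes from COS7 cells expressing LAP1 and is applied at 0.3 µg/mL; score merges spot fluorescence near 667 nm with signal-to-noise over triplicate slides.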 The following applies: probe aLAP1, fluorescence, higher = more signal.
In a further assay the test system is Sam68 (KHDRBS1). In words: Sam68 small-molecule binders, primary screen, biochemical, small-molecule microarray, 635 nm fluorescence (AID 1125).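 Further: score merges 667 nm channel intensity with signal to noise over triplicate slides.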 The following applies: small-molecule microarray binding, higher = more signal.
Assay [17] concerns Chordin-like protein 2 (CHRDL2). In words: CHRDL2 small-molecule binders, primary screen, biochemical, small-molecule microarray, 635 nm fluorescence (AID 1126).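 Further: printed compound slides probed with Chrdl2 protein at 4 µg/mL for 1 h at 4 C; score merges 667 nm emission intensity with signal to noise over three replicate slides.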 The conditions noted are these: small-molecule microarray binding, fluorescence 635 nm; higher = more signal.
Assay [18] concerns the target Concanavalin-A (Canavalia ensiformis) (UniProt P02866). In words: ConA small-molecule binders, primary screen, artefact control for SMM control protein annotation, biochemical, small-molecule microarray, Alexa647 label, 635 nm (AID 1127).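 Further: z combines 667 nm emission intensity with signal-to-noise across three replicate slides.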 The following applies: ConA-A647 binding fluorescence, higher = more signal.

Albumin (Bos taurus), sequence (P02769 whole entry, looked up): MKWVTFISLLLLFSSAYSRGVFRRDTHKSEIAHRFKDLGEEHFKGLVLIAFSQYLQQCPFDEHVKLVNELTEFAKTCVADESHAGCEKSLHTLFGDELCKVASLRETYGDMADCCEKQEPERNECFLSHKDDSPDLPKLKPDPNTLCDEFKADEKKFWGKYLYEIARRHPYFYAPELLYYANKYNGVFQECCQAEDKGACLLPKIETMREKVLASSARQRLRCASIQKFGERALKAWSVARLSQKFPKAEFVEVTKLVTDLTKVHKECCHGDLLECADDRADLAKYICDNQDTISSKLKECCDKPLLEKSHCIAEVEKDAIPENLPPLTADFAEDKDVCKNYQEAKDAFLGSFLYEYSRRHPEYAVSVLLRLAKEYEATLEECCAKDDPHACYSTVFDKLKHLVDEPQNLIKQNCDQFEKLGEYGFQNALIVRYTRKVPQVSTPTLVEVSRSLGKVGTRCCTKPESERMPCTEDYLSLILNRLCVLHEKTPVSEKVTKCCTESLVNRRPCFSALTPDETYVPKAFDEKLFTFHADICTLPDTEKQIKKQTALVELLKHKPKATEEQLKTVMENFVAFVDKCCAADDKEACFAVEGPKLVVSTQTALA
Left-right determination factor 2 (Homo sapiens), sequence (O00292 whole entry, looked up): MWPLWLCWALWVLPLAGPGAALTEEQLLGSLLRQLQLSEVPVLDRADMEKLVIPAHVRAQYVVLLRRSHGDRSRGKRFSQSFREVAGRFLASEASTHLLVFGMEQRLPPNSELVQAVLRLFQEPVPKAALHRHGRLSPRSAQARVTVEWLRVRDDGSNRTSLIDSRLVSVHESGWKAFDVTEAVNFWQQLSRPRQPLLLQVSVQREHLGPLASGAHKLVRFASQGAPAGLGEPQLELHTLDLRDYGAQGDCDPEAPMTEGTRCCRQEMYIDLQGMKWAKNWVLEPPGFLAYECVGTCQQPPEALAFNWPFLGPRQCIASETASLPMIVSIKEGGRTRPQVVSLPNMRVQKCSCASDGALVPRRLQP
Torsin-1A-interacting protein 1 (Homo sapiens), sequence (Q5JTV8 whole entry, looked up): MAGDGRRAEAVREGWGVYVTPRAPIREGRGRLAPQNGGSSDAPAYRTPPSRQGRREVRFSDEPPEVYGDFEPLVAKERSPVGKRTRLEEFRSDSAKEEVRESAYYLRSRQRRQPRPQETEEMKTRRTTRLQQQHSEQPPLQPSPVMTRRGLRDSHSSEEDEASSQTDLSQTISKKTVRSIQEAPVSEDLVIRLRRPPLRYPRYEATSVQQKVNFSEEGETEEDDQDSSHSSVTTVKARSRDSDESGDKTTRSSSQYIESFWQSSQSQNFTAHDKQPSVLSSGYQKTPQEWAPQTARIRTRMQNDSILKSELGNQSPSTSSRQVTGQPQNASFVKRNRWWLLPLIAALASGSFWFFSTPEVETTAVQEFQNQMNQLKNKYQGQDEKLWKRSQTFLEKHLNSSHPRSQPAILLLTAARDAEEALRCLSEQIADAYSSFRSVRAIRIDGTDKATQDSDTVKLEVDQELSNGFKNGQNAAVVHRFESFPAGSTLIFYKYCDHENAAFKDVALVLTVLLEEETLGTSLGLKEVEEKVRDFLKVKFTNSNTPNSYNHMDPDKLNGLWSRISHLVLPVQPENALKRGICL
Alpha-bungarotoxin (Bungarus multicinctus), sequence (P60615 whole entry, looked up): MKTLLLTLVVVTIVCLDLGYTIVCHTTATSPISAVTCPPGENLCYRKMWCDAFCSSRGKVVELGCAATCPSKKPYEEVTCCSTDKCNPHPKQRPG
Concanavalin-A (Canavalia ensiformis), sequence (P02866 whole entry, looked up): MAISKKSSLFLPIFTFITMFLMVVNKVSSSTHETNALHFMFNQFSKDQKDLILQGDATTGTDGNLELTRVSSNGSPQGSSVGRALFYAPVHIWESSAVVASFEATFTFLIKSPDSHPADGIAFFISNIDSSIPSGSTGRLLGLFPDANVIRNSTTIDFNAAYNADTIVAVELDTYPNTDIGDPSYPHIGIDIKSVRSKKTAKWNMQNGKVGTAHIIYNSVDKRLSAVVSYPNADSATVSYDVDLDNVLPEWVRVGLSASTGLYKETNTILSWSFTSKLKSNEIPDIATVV

Take `[N-]=[N+]=NCc1ccccc1[C@H]1OC(c2ccc(OCCCO)cc2)=N[C@@]1(Cc1ccccc1N=[N+]=[N-])C(=O)N1CCCCC1`: the composite z-score in assay [1] is 1.46; in assay [3], 0.291; in [4], 1; in [5], 0.289; in assay [6], 0.132; in assay [7] it was -0.157. Further, the composite z-score in assay [8] is 1.76; in [9], 1.44; in [10], 1.3; with Albumin (Bos taurus), -0.0584; in assay [12], 0.374; in [13] it was 0.104. Further, the composite z-score was 0.559 in assay [14]; 2.97 in assay [15]; 0.608 in assay [16]; 1.29 with Sam68 (KHDRBS1); 0.0975 in assay [17]; 0.988 in [18]. This molecule registered a z-score in assay [2] of -2.19. For the same molecule, the composite Z-score in [11] was -0.202 (inactive).

On to `COc1ccccc1CN1C(=O)c2ccccc2[C@](Cc2ccccc2I)(C(=O)NCCN2CCOCC2)[C@@H]1c1ccc(CO)cc1`, for which the composite z-score in assay [1] was 1.36; in assay [3] it was 1.01; in assay [4] it was 0.688; in [5] it was -0.768; in assay [6], -0.0118; in assay [7] it was -0.144. Also, the composite z-score in [8] was -0.0746; in assay [9] it was 0.488; in assay [10], 1.19; in the assay with Albumin (Bos taurus) it was 0.655; in assay [12], 0.0629; in [13], -0.0288. Also, the composite z-score came out at 0.646 in assay [14]; 1.71 in assay [15]; 1.01 in assay [16]; 1.29 in the assay with Sam68 (KHDRBS1); 0.617 in assay [17]; 1.1 in assay [18]. The z-score in [2] was -2.96. Further, in [11], the composite Z-score was -0.0337 (inactive).

Consider `CC(C)C[C@H]1NC(=O)[C@H](C)NC(=O)[C@@]23C(=O)N[C@@H](Cc4ccccc4)C2[C@H](C)[C@@]2(C)O[C@H]2C3/C=C/C/C=C\CNC1=O` (stereo not given in full), for which the composite z-score in [1] was 0.84; in assay [3] it was -0.206; in assay [4], -0.893; in [5], -0.806; in assay [6] it was -0.166; in [7], -0.123. Moreover, the composite z-score in assay [8] was 0.202; in [9], 0.462; in assay [10] it was -0.086; with Albumin (Bos taurus), 0.876; in assay [12] it was -0.227; in assay [13], -0.172. In addition, the composite z-score is 0.734 in [14]; -0.38 in assay [15]; -0.229 in [16]; 0.371 with Sam68 (KHDRBS1); 0.409 in assay [17]; -0.565 in [18]. This molecule yielded a z-score in assay [2] of -0.201. For the same molecule, the composite Z-score in [11] was -0.155 (inactive).

For the molecule `O=C1O[C@@H](c2ccccc2)[C@@H](c2ccccc2)N2[C@@H](c3ccc(O)cc3)[C@]3(C(=O)Nc4ccc(C#CC5(O)CCCCCC5)cc43)[C@@H](C(=O)N3CCN(c4ncccn4)CC3)[C@H]12`, the composite z-score is 1.4 in assay [1]; 0.114 in assay [3]; 1.03 in [4]; 0.137 in assay [5]; -0.0721 in assay [6]; 0.255 in assay [7]. Moreover, the composite z-score in assay [8] was 0.146; in assay [9], 1.18; in [10], 1.21; with Albumin (Bos taurus), 0.77; in assay [12], -0.0558; in [13] it was -0.123. Besides, the composite z-score in assay [14] is 0.604; in assay [15], 1.87; in assay [16], 0.333; in the assay on Sam68 (KHDRBS1), 1.31; in assay [17], -0.106; in assay [18] it was 1.13. The molecule also displayed a z-score in [2] of -0.843. Moreover, the composite Z-score in assay [11] is 0.95 (inactive).

With `O=C1C2C=CC(C(O)c3cccc4ccccc34)N(Nc3ccccc3)C2C(=O)N1c1ccccc1` (stereo not given), the composite z-score in [1] was 1.38; in assay [3], 0.321; in [4] it was 0.972; in [5], -0.8; in assay [6], 0.0725; in assay [7], 0.424. In addition, the composite z-score is 1.05 in assay [8]; 0.759 in assay [9]; 2.06 in assay [10]; 0.571 with Albumin (Bos taurus); 0.277 in [12]; 0.0312 in [13]. Further, the composite z-score was found to be 0.655 in [14]; 2.28 in assay [15]; 1.47 in assay [16]; 0.983 in the assay with Sam68 (KHDRBS1); 0.724 in [17]; 0.89 in [18]. In addition, in [2], the z-score is -1.29. In addition, the composite Z-score in [11] is 0.739 (inactive).

In the case of `COc1ccc([Si](C)(C)[C@@H]2[C@@H](CC(=O)N(CCO)Cc3ccccc3)O[C@]3(C(=O)N(Cc4ccc(N5CCOC5=O)cc4)c4ccccc43)[C@H]2C)cc1`, the composite z-score in assay [1] is 0.542; in assay [3], 0.491; in [4] it was 0.515; in assay [5] it was 0.385; in assay [6], -0.0337; in assay [7], 0.321. The composite z-score in [8] is 0.264; in assay [9] it was 1.02; in [10] it was 0.989; in the assay with Albumin (Bos taurus), -0.697; in assay [12], -0.063; in assay [13] it was -0.175. Also, the composite z-score in assay [14] was 0.469; in assay [15], 1.35; in assay [16] it was -0.211; in the assay with Sam68 (KHDRBS1), 0.951; in [17], 0.697; in [18] it was 1.08. In assay [2], this molecule gave a z-score of -4.45. Moreover, the composite Z-score in assay [11] is 0.516 (inactive).

Consider `O=C1N(CCS(=O)(=O)c2ccccc2)Cc2ccccc2C[C@@]12COC(c1ccc(OCCCO)cc1)=N2`, for which the composite z-score in [1] is 1.08; in assay [3] it was 0.906; in assay [4], 0.303; in assay [5], 0.87; in [6], 0.0561; in assay [7], -0.0858. Moreover, the composite z-score was 0.618 in assay [8]; 1.56 in assay [9]; 2.33 in [10]; -0.0401 with Albumin (Bos taurus); 0.384 in [12]; -0.0651 in [13]. Also, the composite z-score in [14] was 0.585; in [15], 2.55; in assay [16], 0.203; with Sam68 (KHDRBS1) it was 1.32; in assay [17], 0.825; in assay [18], 1.17. Also, the z-score in [2] was -2.31. Moreover, in assay [11], the composite Z-score is 0.319 (inactive).

Turning to `CCCC=C(CCC)[C@@H](NS(=O)(=O)c1cccc2cccnc12)c1ccc(C(=O)OC)cc1`, the composite z-score in assay [1] is 0.591; in assay [3] it was 0.804; in [4], 0.156; in [5], -0.2; in assay [6] it was 1.77; in assay [7] it was 0.0093. Besides, the composite z-score in [8] is 3.92; in assay [9], 0.354; in assay [10] it was -0.0527; with Albumin (Bos taurus) it was -0.207; in assay [12], 2.12; in [13], 1.16. The composite z-score amounted to 0.771 in [14]; 0.313 in assay [15]; 0.392 in assay [16]; 0.287 in the assay with Sam68 (KHDRBS1); 0.599 in assay [17]; 0.782 in assay [18]. In [2], this molecule came in with a z-score of 0.347. Besides, the composite Z-score in assay [11] was 0.242 (inactive).
